This note sets out measurements from PubChem BioAssay.

Test [1] is described as follows: resazurin metabolic signal in HepG2 cells – cell-based, resazurin fluorescence, 24 h, PK04 Diversity Set, profiling panel (AID 1172). Note: test concentration not given here. The following applies: HepG2 viability, higher = more signal.
Test [2] is described as follows: budding yeast growth changes without added modifier – OD600, strain BY4716, 24 h, basal condition, primary screen (AID 1173). The conditions noted are these: S. cerevisiae BY4716 growth, OD600, 24 h; higher = more signal, called active from +8 up or from −8 down.
Test [3] can be described thus: viability profiling in MM1S myeloma cells – cell-based, resazurin fluorescence, basal, 24 h, PK04 Diversity Set, profiling panel (AID 1174).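 Note: MM1S multiple myeloma cell line; test concentration not given here.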 The conditions noted are these: higher = more signal, called active from +8 up or from −8 down. Background: Alamar Blue is a resazurin reagent that responds to reducing activity.
Test [4] addresses Dihydroorotate dehydrogenase (quinone), mitochondrial (Plasmodium falciparum (isolate 3D7)) (UniProt Q08210). Put plainly: inhibition of P. falciparum DHODH – biochemical, C-terminal His tag, absorbance 600 nm, primary screen (AID 1175).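 Note: recombinant parasite enzyme with a five histidine tag at its C terminus; test concentration not given here.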 The following applies: PfDHODH enzyme, DCIP absorbance 600 nm; higher = more signal, called active from +8 up or from −8 down.
Test [5] can be described thus: inhibition of PAO1 biofilm formation – strain PAO1, LB-PBS medium, absorbance 600 nm, primary screen (AID 1176). Note: test concentration not given here. The following applies: P. aeruginosa PAO1 growth/biofilm, A600, 12 h; higher = more signal.
Test [6] can be described thus: growth modulation of vineyard yeast isolate – strain RM11-1a, OD600, basal, 24 h, primary screen (AID 1177).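 Note: cultures grown under basal conditions with no added stressor; test concentration not given here.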 The conditions noted are these: S. cerevisiae RM11-1a growth, OD600, 24 h; higher = more signal, called active from +8 up or from −8 down.
A short description of test [7]: growth of efflux-deficient E. coli DRC39 – strain DRC39, OD650, 24 h, E. coli filamentation inducers, primary screen (AID 1178).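 Note: growth measured as culture turbidity by optical density at 650 nm; test concentration not given here.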 The conditions noted are these: E. coli DRC39 acrAB, higher = more signal, called active from +8 up or from −8 down.
A short description of test [8]: growth of efflux-deficient E. coli DRC39 – strain DRC39, OD650, 48 h, E. coli filamentation inducers, primary screen (AID 1179).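 Note: screen aims at cell division blockers that make cells filament.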 The conditions noted are these: E. coli DRC39 delta-acrAB growth, higher = more signal, called active from +8 up or from −8 down.
The nature of test [9]: viability profiling in RPMI8226 myeloma cells – cell-based, resazurin fluorescence, basal, 24 h, PK04 Diversity Set, profiling panel (AID 1180).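 Note: RPMI8826 multiple myeloma cell line at 5000 cells per well; test concentration not given here.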 The following applies: higher = more signal.
The target of test [10] is E3 ubiquitin-protein ligase XIAP (Homo sapiens) (UniProt P98170). Put plainly: small molecules binding XIAP protein – biophysical, small-molecule microarray, fluorescence 635 nm, primary screen (AID 1181).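 Note: score merges 667 nm emission and signal to noise over triplicate slides.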 The conditions noted are these: higher = more signal.
E3 ubiquitin-protein ligase XIAP (Homo sapiens), sequence (P98170 whole entry, looked up): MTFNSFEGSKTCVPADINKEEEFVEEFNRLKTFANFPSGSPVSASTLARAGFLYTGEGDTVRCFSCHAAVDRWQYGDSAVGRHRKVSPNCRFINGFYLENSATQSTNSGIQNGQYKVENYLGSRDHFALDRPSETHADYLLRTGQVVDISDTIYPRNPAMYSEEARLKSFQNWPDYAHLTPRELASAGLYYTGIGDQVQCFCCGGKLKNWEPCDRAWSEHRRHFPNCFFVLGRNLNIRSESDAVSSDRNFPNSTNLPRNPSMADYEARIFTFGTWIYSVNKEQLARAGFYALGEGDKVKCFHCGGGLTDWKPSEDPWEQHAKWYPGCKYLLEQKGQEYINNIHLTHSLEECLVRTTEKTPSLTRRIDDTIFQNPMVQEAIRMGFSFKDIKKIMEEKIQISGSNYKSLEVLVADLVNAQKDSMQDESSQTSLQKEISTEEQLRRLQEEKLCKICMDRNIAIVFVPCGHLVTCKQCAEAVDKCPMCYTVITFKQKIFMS

Active and inactive are the calls of the source. Unless noted, the rule behind the calls is not given here.

Dihydroorotate dehydrogenase (quinone), mitochondrial (Plasmodium falciparum (isolate 3D7)), sequence (Q08210 whole entry, looked up): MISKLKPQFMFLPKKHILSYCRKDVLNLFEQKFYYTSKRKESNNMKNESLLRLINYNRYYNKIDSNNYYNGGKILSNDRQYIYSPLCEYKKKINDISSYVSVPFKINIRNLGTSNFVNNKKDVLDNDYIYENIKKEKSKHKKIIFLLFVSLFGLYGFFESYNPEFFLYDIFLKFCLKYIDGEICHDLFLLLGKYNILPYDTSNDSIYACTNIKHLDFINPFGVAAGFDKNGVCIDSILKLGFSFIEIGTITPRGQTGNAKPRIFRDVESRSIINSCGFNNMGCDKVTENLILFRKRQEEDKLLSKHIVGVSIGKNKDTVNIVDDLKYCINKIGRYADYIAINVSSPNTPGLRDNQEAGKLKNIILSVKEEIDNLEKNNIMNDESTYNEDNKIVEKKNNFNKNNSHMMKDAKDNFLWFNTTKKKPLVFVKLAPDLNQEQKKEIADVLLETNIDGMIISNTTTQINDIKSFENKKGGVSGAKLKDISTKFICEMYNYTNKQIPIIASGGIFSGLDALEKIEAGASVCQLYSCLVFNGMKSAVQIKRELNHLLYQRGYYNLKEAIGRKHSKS

For the compound `CCOC(=O)C1=CC[C@@H](c2ccccc2Cl)N(S(=O)(=O)c2ccc(C)cc2)[C@H]1c1cccc(OC)c1`, the z-score in test [1] was -0.18; in test [2] it was 1.46 (inactive); in [3], -0.703 (inactive); in test [5] it was 0.34 (inactive); in test [6] it was 0.822 (inactive); in test [7], -0.484 (inactive). The figures for the z-score in test [8] and in test [9] were -0.679 (inactive) and -1.53, respectively. Further, the composite z-score in test [4] is 0.0463 (inactive); in [10] it was -0.114.
With `COC(=O)[C@@]1(Cc2ccc(F)cc2)[C@H]2c3cc(C(=O)N(C)C)n(CCO)c3C[C@H]2CN1C(=O)c1ccccc1`, the z-score in test [1] was -0.359; in test [2], -0.092 (inactive); in test [3], -0.438 (inactive); in test [5], 0.865 (inactive); in [6] it was -0.251 (inactive); in test [7] it was -0.356 (inactive). The z-score in [8] is -0.0099 (inactive); in [9], -0.0323. Besides, the composite z-score in test [4] is -0.844 (inactive); in test [10], 0.49.
For the compound `COC(=O)[C@@]1(Cc2ccc(F)cc2)[C@H]2c3cc(C(=O)N4CCCC4)n(CCO)c3C[C@H]2CN1C(=O)c1ccccc1`, the z-score in test [1] was -0.31; in test [2] it was 0.894 (inactive); in [3], -1.38 (inactive); in [5], -0.278 (inactive); in test [6], 0.302 (inactive); in [7] it was 0.0412 (inactive). Further, the z-score in [8] was -0.654 (inactive); in test [9], -0.908. Also, the composite z-score in test [4] was -0.757 (inactive); in [10] it was -0.16.
`C=CCC(OC(C)=O)[C@@H]1[C@@H](N(Cc2cc3ccccc3o2)C(=O)c2ccc(-c3ccccc3)cc2)c2cc(OCCCO)ccc2N1C(=O)c1ccc2ccccc2n1` (stereo not given in full): the z-score in [1] is -0.0694; in [2] it was 0.848 (inactive); in test [3], 0.943 (inactive); in test [5] it was 0.35 (inactive); in test [6], 0.913 (inactive); in test [7], 0.965 (inactive). The z-score was 0.553 (inactive) in [8] and 0.97 in [9]. For the same compound, the composite z-score in test [4] was 0.706 (inactive); in [10] it was -0.0818.
Consider `COc1ccc([Si](C)(C)[C@H]2[C@H](CCO)O[C@@]3(C(=O)N(Cc4ccc(N5CCOC5=O)cc4)c4ccccc43)[C@@H]2C)cc1`, for which the z-score in test [1] is -0.667; in test [2], 2.47 (inactive); in test [3], -2.66 (inactive); in test [5] it was 2.02 (inactive); in test [6], 5.44 (inactive); in test [7] it was 1.32 (inactive). In addition, the z-score is 0.714 (inactive) in test [8] and -2.06 in [9]. The composite z-score in test [4] was 1.02 (inactive); in [10] it was -0.0206.
Regarding `CCOC(=O)C1=CCC(c2cc3ccccc3[nH]2)N(S(=O)(=O)c2ccccc2[N+](=O)[O-])C1` (stereo not given), the z-score in test [1] was -0.0211; in test [2] it was 1.08 (inactive); in test [3], -1.08 (inactive); in test [5] it was 0.546 (inactive); in test [6], -0.16 (inactive); in [7] it was -0.591 (inactive). For the same compound, the z-score in test [8] is 0.158 (inactive); in test [9], -1.62. Besides, the values for the composite z-score in test [4] and in test [10] were -0.242 (inactive) and -0.014, respectively.
On to `CN(C)CCCCNC(=O)[C@H]1C[C@H]2C(=O)N[C@@H](Cc3ccccc3)C(=O)N2[C@H]1c1cccc(OCCO)c1`, for which the z-score in [1] is 1.36; in test [2], -0.456 (inactive); in test [3], 1.38 (inactive); in test [5], -0.254 (inactive); in [6], -0.372 (inactive); in test [7], 0.553 (inactive). Also, the z-score in test [8] was 0.862 (inactive); in test [9], 1.06. Further, the composite z-score is 0.65 (inactive) in [4] and 0.0512 in test [10].
As to `C[C@H]1C2[C@H](Cc3ccccc3)NC(=O)[C@]23C(=O)NCC(=O)N2CCC[C@H]2C(=O)NC/C=C\C/C=C/C3[C@@H]2O[C@]12C` (stereo not given in full), the z-score is 0.825 in test [1]; -1.82 (inactive) in [2]; 0.741 (inactive) in test [3]; -0.14 (inactive) in [5]; -0.939 (inactive) in test [6]; 1.02 (inactive) in test [7]. The values for the z-score in test [8] and in [9] were 0.741 (inactive) and 1.05, respectively. In addition, the values for the composite z-score in test [4] and in [10] were -0.173 (inactive) and -0.258, respectively.
Regarding `CCCCCN1CC=CC23O[C@@H]4C=CCOC(=O)[C@@H]4[C@H]2C(=O)N(CCCCCO)[C@@H]3C1=O` (stereo not given in full), the z-score was 0.773 in [1]; -0.284 (inactive) in test [2]; -0.295 (inactive) in test [3]; 0.441 (inactive) in test [5]; -0.196 (inactive) in test [6]; -0.151 (inactive) in test [7]. The z-score in test [8] was -0.352 (inactive); in test [9], 0.0715. Besides, the values for the composite z-score in test [4] and in test [10] were -1.09 (inactive) and -0.244, respectively.
`CC(C)c1ccc(NN2C(C(O)C(C)C)C=CC3C(=O)N(c4ccccc4)C(=O)C32)cc1` (stereo not given): the z-score in test [1] is -1.65; in test [2] it was -0.619 (inactive); in [3], -0.331 (inactive); in test [5], 0.711 (inactive); in test [6], 1.57 (inactive); in test [7], 0.0582 (inactive). For the same compound, the z-score in [8] was -0.303 (inactive); in [9] it was 0.0438. Also, the composite z-score in [4] was 0.974 (inactive); in [10] it was 0.132.
For the compound `O=C1N(CCS(=O)(=O)c2ccccc2)c2ccccc2[C@@H]2OC(c3ccc(OCCCO)cc3)=N[C@]12CCS(=O)(=O)c1ccccc1`, the z-score in test [1] was 0.546; in [2] it was 1.24 (inactive); in test [3] it was -0.0861 (inactive); in test [5] it was 1.73 (inactive); in test [6] it was 1.8 (inactive); in [7] it was 0.481 (inactive). In addition, the z-score in test [8] was -0.468 (inactive); in test [9], -0.63. Also, the composite z-score in test [4] is -0.038 (inactive); in test [10], -0.265.
In the case of `COCCCNC(=O)[C@@H]1c2ccccc2C(=O)N(C2CCCCC2)[C@H]1c1ccc(CO)cc1`, the z-score in test [1] was 0.559; in [2] it was -0.32 (inactive); in test [3], 0.614 (inactive); in test [5], 0.745 (inactive); in test [6], -0.611 (inactive); in test [7] it was 0.0359 (inactive). In addition, the figures for the z-score in [8] and in test [9] were -0.122 (inactive) and 0.505, respectively. Further, the composite z-score was -0.271 (inactive) in test [4] and -0.0773 in test [10].
Regarding `CC(C)C[C@@H]1NC(=O)[C@H]2C[C@@H](C(=O)NCCCCCCNC(=O)CS)[C@@H](c3ccc(O)cc3)N2C1=O`, the z-score in test [1] is 0.102; in test [2], 0.153 (inactive); in test [3], 0.0815 (inactive); in [5], 0.932 (inactive); in [6] it was 0.088 (inactive); in [7] it was 0.236 (inactive). The figures for the z-score in [8] and in test [9] were -0.0073 (inactive) and -0.596, respectively. In addition, the values for the composite z-score in test [4] and in [10] were 0.31 (inactive) and 0.101, respectively.
